Among the data in PubChem BioAssay (NCATS) are viability and Potency values, retold here.

SMILES strings stand for the structures. Results filed as inconclusive are left out. Values without a mark were called inactive. Calls of active or inactive are those of the source. The call rests on the fitted dose curve; in most records, active means well fitted curve in the direction sought with a large enough effect; inconclusive means small, poorly fitted or top-dose-only effect, or another doubt; inactive means no such curve, though single readings can be large; an effect the other way counts as inactive or inconclusive.

Experiment [1] in a line: BET inhibitor-based combinations targeting novel dependencies in MECOM-rearranged (r) AML: SET-2 cell line (AID 2202231). Further: nearly all actives have a fitted effect of over 35% in size.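 On viability: plate controls were DMSO treated cells for no effect and wells without cells for full effect.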 The settings on record: SET-2 AML cells viability, CellTiter-Glo luminescence, 48 h; viability: hits give low values, concentration not given here. The method in brief: (§1)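 Luminescent ATP readout (CellTiter-Glo) after 48 hr drug exposure gives viability. Curves span 11 concentrations and are normalized to DMSO and empty wells. Activity is reported as area under the curve and its Z-transform within each cell line.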

The nature of experiment [2]: BET inhibitor-based combinations targeting novel dependencies in MECOM-rearranged (r) AML: HNT-34 cell line (AID 2202234). Further: nearly all actives have a fitted effect of over 35% in size. In short, it runs like this:
(§2)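 Luminescent ATP readout (CellTiter-Glo, 15 min at room temperature) after 48 hr drug exposure gave viability. Dose-response curves, normalized to DMSO and empty-well controls, were summarized as area under the curve and its mean-centred Z-score.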

The nature of experiment [3]: BET inhibitor-based combinations targeting novel dependencies in MECOM-rearranged (r) AML: UCSD-AML1 cell line (AID 2202235). Further: nearly all actives have a fitted effect of over 40% in size. In short, it runs like this:
as §2

The nature of experiment [4]: BET inhibitor-based combinations targeting novel dependencies in MECOM-rearranged (r) AML: AML-194 cell line (AID 2202237; further: nearly all actives have a fitted effect of over 40% in size). The method in brief: as §1
Experiment [5] can be described thus: BET inhibitor-based combinations targeting novel dependencies in MECOM-rearranged (r) AML: MV-4-11 cell line (AID 2202233). Further: nearly all actives have a fitted effect of over 45% in size. The method in brief:
as §2

Experiment [6] is described as follows: BET inhibitor-based combinations targeting novel dependencies in MECOM-rearranged (r) AML: AML-191 cell line (AID 2202236; further: nearly all actives have a fitted effect of over 35% in size). In short, it runs like this: as §1
Potency means the concentration at half of the fitted maximal effect.

`NC1=N[C@@]2(c3cc(NC(=O)c4ccc(F)cn4)ccc3F)COC[C@H]2CS1`: the viability in experiment [1] was 112%. The Potency entry in experiment [2], in experiment [3] and in experiment [4] was “inactive” throughout.

Regarding `Nc1ccc(F)cc1NC(=O)c1ccc(CNC(=O)/C=C/c2cccnc2)cc1`, the Potency in experiment [1] is 13.2 µM (active); in experiment [2], 4.17 µM (active); in experiment [3], 5.25 µM (active); in experiment [4], 14.8 µM (active).

Regarding `Fc1ccc(-c2csc3ncnc(NCc4ccc5c(c4)OCO5)c23)cc1`, the Potency is 5.9 µM (active) in experiment [1], 20.9 µM (active) in experiment [5] and 16.6 µM (active) in experiment [6].

On to `O=C(Nc1nccs1)C(c1cc(F)ccc1O)N1Cc2ccccc2C1=O` (stereo unspecified), for which the Potency in experiment [1] is 18.6 µM (active); in experiment [2] it was 16.6 µM (active). In addition, the Potency entry in experiment [3], in experiment [6] and in experiment [4] was “inactive” in each case.
